In the supplement of paper PMC6555819:

How the values were obtained:
Assay in all cases: PBM binding z-score (relative to random genomic background probes); higher = stronger binding; sequences stand for … in GC…GCGATTGACAGCGTAGAATGAAGG
[1] = test system: RARb homodimer (NR concentration 270 nM)
Procedure, shortened: (§1)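 Ligand-free nuclear receptor dimers were bound for 1 h to custom Agilent 4×180K protein-binding microarrays. Detection used antibodies against each partner (one per run). Binding z-scores rest on regression-normalized fluorescence, with random background probes as the reference.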

[2] = test system: RARg:RXRa (NR concentration 270 nM, RXRa partner concentration 90 nM)
Procedure, shortened: as §1

[3] = test system: RARg homodimer (NR concentration 270 nM)
Procedure, shortened: as §1

[4] = test system: RXRa DBDmut IVT, anti-RXR (DBD mutation: RXRa K156A/R161A, NR concentration 90 nM)
Procedure, shortened: as §1

[5] = test system: RXRa homodimer (NR concentration 180 nM)
Procedure, shortened: as §1

[6] = test system: THRa:RXRa (NR concentration 90 nM, RXRa partner concentration 90 nM)
Procedure, shortened: as §1

[7] = test system: THRa homodimer (NR concentration 90 nM)
Procedure, shortened: as §1

[8] = test system: VDR:RXRa (NR concentration 270 nM, RXRa partner concentration 90 nM)
Procedure, shortened: as §1

[9] = test system: VDR homodimer (NR concentration 270 nM)
Procedure, shortened: as §1

Row | Sequence | PBM binding z-score [1] | PBM binding z-score [2] | PBM binding z-score [3] | PBM binding z-score [4] | PBM binding z-score [5] | PBM binding z-score [6] | PBM binding z-score [7] | PBM binding z-score [8] | PBM binding z-score [9]
1 | TCGAGTAGGTTACCGATGGGGCATTCAGCTTTCT | 0.462 | 1.47 | 0.276 | 0.165 | 0.626 | 0.0793 | -0.771 | 0.0364 | -0.757
2 | TGATATAGGTAAACAGGTGAAAGTCCGTAAGTTA | 0.629 | 0.44 | 0.407 | -0.121 | 0.613 | 0.68 | 0.366 | 0.405 | 0.301
3 | ATATGTAGGTTGTCGGGTCATTCAGTTTGCGCAT | 2.51 | 2.24 | 1.66 | 1.31 | 2.44 | 3.2 | 3.12 | 5 | 4.2
4 | ATCGAAAGGGCGAGGTGAGTATAGAGAAAGGGAA | 1.45 | 1.48 | 1.58 | -0.127 | 0.756 | 1.63 | 0.413 | 0.361 | -0.029
5 | ACTATTAGTTGACTTAGGACAACCGATACGACGC | 0.766 | 0.732 | 1.04 | 0.853 | 0.557 | 2.12 | 1.88 | 0.499 | 0.342
6 | AGAACGAGGGCACGCTGAGTTGATGGCAGAGTAG | 1.37 | 2.06 | 2.33 | 1.76 | 1.53 | 1.89 | 0.0857 | 1.86 | 1.71
7 | CGTCAAAGTTCAAGGTAACGGAACAGAAAGCAGC | 3.7 | 5.46 | 6.41 | 4.07 | 4.74 | 2.84 | 1.14 | 3.63 | 2.84
8 | CCAGACAGGTGAAAGGTAACTAAGTCTGGTACGC | 0.728 | 1.08 | 0.582 | -0.0522 | 1.99 | 0.784 | -0.203 | 0.397 | -0.529
9 | TCATATAGTTAAAAGGTGAAAGTCGGTGTGGTAA | 1.92 | 1.69 | 0.989 | 1.66 | 2.31 | 1.6 | 0.712 | 1.52 | 0.721
10 | TCAGACATGTGAAGGTAACTCAGGTACGCAGTCG | -0.326 | 0.309 | 0.138 | 1.17 | 0.749 | 0.981 | -0.032 | 0.627 | -0.167
11 | TTACCAAGTTGAAGGTCGTTGATCCCTCTGTAGA | 1.15 | 0.339 | 0.342 | 1.07 | 1.2 | 1.26 | 0.0178 | 1.13 | 1.49
12 | CTGAGTAGGTTATGGGGCATTCAGGCAACGGTGA | 0.905 | 0.544 | 0.679 | -0.017 | 0.713 | 0.647 | -0.0528 | 0.0973 | -0.0687
13 | ACTAGCAGGCCAGGTTTGGGTCACTCAAACAAAG | 1.92 | 1.47 | 0.836 | -0.798 | 0.628 | 2.11 | 0.999 | 0.437 | -0.155
14 | TCTGCTAGGTCAGTTTGTCAGCTAACGAGCTGCC | 1.74 | 1.84 | 2.44 | 0.8 | 0.666 | 0.996 | 0.0715 | 0.205 | -0.975
15 | ATCTCTAGGTAAAGATAGTTCAGTGAGTGCAAAT | 1.5 | 0.634 | 0.838 | 0.341 | 0.157 | 1.1 | 0.522 | 5.05 | 4.13
16 | TTACCAAGGTGAAGGTCGTTGATCCCTCTGTAGA | 1.7 | 1.29 | 1.32 | 0.0227 | 1.7 | 2.34 | 1.1 | 1.24 | 1.15
17 | AGTCAAAGTTCAGGACGAGGTAACGTAAAGCACG | 3.25 | 4.81 | 4.53 | 2.83 | 2.9 | 3.87 | 1.81 | 2.85 | 2.08
18 | TCTTGCAGATCAAAGGTTAAGAAAGCCGAAGCCT | 1.18 | 1.47 | 0.521 | 0.00809 | 3 | 1.26 | -0.786 | 1.3 | -0.402
19 | CCAGACAGGTGAGAAGGTAAGTCAGCCTCGATTA | 0.641 | 0.215 | 0.357 | 0.0817 | 0.216 | 0.3 | 0.145 | -0.106 | -0.136
20 | TCATAGAGGTAAACAGGTGAAAGTCCGTAAGTTA | 0.716 | 0.649 | 0.356 | 1.07 | 1.1 | 0.843 | -0.0526 | 0.83 | -0.0713
21 | ACTAGTTGATCAGCTGAGGTCACACACAATTCGG | 4.17 | 3.71 | 3.35 | 1.75 | 3.94 | 4.3 | 4.96 | 4.02 | 4.13
22 | TCATATAGGTAATACAGGTAAAAGTCGGCATCTA | -0.0506 | 0.506 | 0.536 | 1.9 | 1.21 | 0.497 | 0.159 | 1.24 | 0.0521
23 | AATACAGGGTCATCGTAGGCCAGAGGACGCACAG | 3.8 | 5.78 | 5.21 | 3.64 | 7.03 | 4.56 | 1.75 | 5.19 | 3.53
24 | GCTGCTAGGTCAGGTTGATCAGCTAACGGGTACG | 2.24 | 2.65 | 3.71 | 0.558 | 1.14 | 1.73 | 0.499 | 0.431 | 0.442
25 | ATATGTAGGTTAAGGCTCATTCAGGTTGGTTCGC | 0.698 | 0.684 | 0.622 | 0.534 | 0.844 | 0.76 | 0.71 | 0.395 | 0.761
26 | GCTGTTAGGTCAGGTTGGTCAGCTAACGGGTACG | 3.34 | 3.03 | 4.11 | 0.92 | 1.42 | 2.84 | 1.69 | 0.95 | 0.688

Row | Sequence | PBM binding z-score [1] | PBM binding z-score [2] | PBM binding z-score [3] | PBM binding z-score [4] | PBM binding z-score [5] | PBM binding z-score [6] | PBM binding z-score [7] | PBM binding z-score [8] | PBM binding z-score [9]
27 | AAAACGAGGGCAATGAGTTGATAGCACGGGTGGC | 1.2 | 1.23 | 1.6 | 2.07 | 1.13 | 1.31 | -0.257 | 5.46 | 3.26
28 | TTACCAAGGTGAGCTGAGGTGGTTGATCCAACTC | -0.15 | 0.00376 | -0.00239 | -0.813 | 0.0948 | 2.98 | -0.0561 | -0.288 | -0.641
29 | TCATAGAGGTAAAAGGTGAAAGTCGGTGTGGTAA | 1.72 | 2.5 | 0.912 | 1.01 | 4 | 1.97 | -0.0823 | 1.48 | -0.219
30 | CCTCGGAGGACAGAAGATCAGAGCTGTCCGCTTT | -0.501 | -0.0315 | 0.0841 | -0.174 | -0.41 | -0.0672 | -0.73 | -0.618 | -0.8
31 | CAAACTAGGTCACGAAAGGTCAATGTCGAATGAC | 5.73 | 7.46 | 8.51 | 2.11 | 7.37 | 5.27 | 2.55 | 6.57 | 2.77
32 | AATACAGGGTCATTGTAGGCCAGAGTACGCACAG | 3.31 | 5.16 | 4.36 | 4.12 | 6.15 | 4.59 | 0.994 | 5.08 | 3.75
33 | CGTCCAAGGGCATAGGAGGTCAGTGAAGACAGAT | 3.72 | 3.42 | 3.68 | 1.44 | 2.65 | 4.64 | 0.738 | 3.99 | 2.25
34 | TTATATAGGTAAACAGGTGAAAGTCCGTAAGTTA | 0.827 | 0.632 | 0.572 | 0.156 | 0.949 | 0.802 | 0.282 | 0.869 | 0.242
35 | GCTTGTACATCAAGGTTAAGAAAGACTAAGCTAA | 0.275 | 0.435 | 0.375 | -0.122 | 0.599 | 0.997 | -0.187 | 0.208 | -0.281
36 | CATACTAGGTCACAGAGGTCAAAGTCCGTGCGTA | 5.73 | 7.31 | 7.56 | 3.27 | 7.91 | 4.72 | 3.18 | 7.98 | 6.84
37 | TGTCAAACTTCAAAGGTAACGTAAGTATCCACAC | 0.582 | 0.654 | 0.586 | -0.455 | 0.655 | 1.1 | -0.0249 | 0.41 | -0.101
38 | TCTTATAGATCAAAGGTTAAGAAAGCCGAAGCCT | 1.4 | 2.16 | 1.15 | 1.21 | 3.93 | 1.51 | -0.709 | 2.27 | 0.214
39 | TCTAGCAGGCCAGAGGGTCACTCAAGAGGTACGG | 2.8 | 2.56 | 2.39 | -0.167 | 2.61 | 1.54 | -0.299 | 1.28 | 0.59
40 | TAGCCTAGGACATGGGCCAGTATACCACGCGAAC | -0.0727 | -0.00552 | 0.0243 | -0.981 | -0.0222 | 0.476 | 0.11 | -0.512 | -0.526
41 | CCTGCTAGGTCACGGTCAGCTAATCTACAGTATG | 3.98 | 5.01 | 6.09 | 2.08 | 4.15 | 3.35 | 2.35 | 2.5 | 0.444
42 | TCATATAGGTGAATGCTAGGTGAAAGTCCGATCT | 0.945 | 1.54 | 0.61 | 1.39 | 0.992 | 2.06 | 0.5 | 0.699 | -0.483
43 | GGAACAAGGGCAAGTTGATAGCAGAGTTTGATGG | 1.92 | 1.5 | 2.02 | 1.47 | 0.773 | 1.14 | 0.372 | 0.829 | 1.27
44 | ATCGAAAGGTCGTGAGGTGAGTAGACAGAAAGGC | 2.99 | 4.61 | 3.94 | 1.15 | 5.39 | 3.28 | 1.3 | 3.35 | 0.659
45 | GCTAGTTGGTGAGTAAAAGGTCACACACCGGTCG | 4.97 | 4.87 | 4.37 | 0.235 | 5.35 | 3.48 | 1.6 | 3.72 | 1.57
46 | CGTCCAAGGTCAAAGGTCGGTGAAGAGATGACGG | 4.52 | 7.18 | 6.2 | 3.85 | 8.84 | 4.24 | 2.17 | 5.32 | 2.78
47 | CGAACTCGGTCATCCAGGACAGTGAATACATTGA | 1.59 | 2.22 | 2.83 | 0.985 | 0.784 | 2.12 | 0.998 | 2.61 | 1.15
48 | CCTAGTTGGTCAGGAGGTCACACGCCGGATATGA | 4.02 | 4.96 | 4.34 | 0.884 | 4.77 | 3.41 | 2.31 | 3.93 | 2.95
49 | GCTGATAGGTCAGGTTGGTCAGCTAACGGGTACG | 3.37 | 3.84 | 4.49 | 0.3 | 2.6 | 1.46 | -0.126 | 1.58 | 0.351
50 | AGAATGAGGTTATAAAGATCAGGGAATTGCGGTC | 0.868 | 1.15 | 0.986 | 1.35 | 1.92 | 2.14 | 0.473 | 1.27 | 1.01
51 | ATGTCTAGGTAAAGTTCAGTGAAAGATCGATAGA | 2.59 | 2.12 | 2.62 | 1.25 | 1.5 | 1.17 | 0.000451 | 1.8 | 2.39
52 | TCATATAGGTAAACGCTAGGTGAAAGTCCGATCT | 0.416 | 0.628 | 0.523 | 1.63 | 0.944 | 1.52 | 0.385 | 1.03 | 0.251
